Hits are enriched below; roughly 1.9% of the tested compounds scored in any of these assays.
FUS suppressor: qHTS for Suppressors of FUS Proteinopathy: Primary screen using FUS-linked yeast assay. Potency, µM (doses to about 76.6 µM), most hits filed as activators. S. cerevisiae FUS-expressing, growth rescue, OD600, 24 h. hit rate 0.24% among 390,000;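 further: potency means the concentration at half of the fitted maximal effect; plate controls were DMSO vehicle for no effect and reference control for full effect; nearly all actives have a fitted effect of over 55% in size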
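Steps: raffinose overnight preculture; dilution to OD 0.005 in 2% galactose minimal medium; compound addition (concentration series); 24hr at 30C, 99% humidity; absorbance read at 600 nm.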
Abeta rescue: qHTS for compounds that reverse cellular toxicity of Amyloid beta (A-beta) peptide in yeast: Primary Screen; Potency, µM (highest dose often 46.1 µM), usual class: activators; hit rate 0.063% among 410,000; yeast expressing A-beta42, growth rescue, OD600, 48 h; response scale: 0% DMSO, 100% iron-clioquinol control; further: potency means the concentration at half of the fitted maximal effect; nearly all actives have a fitted effect of over 55% in size
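Growth rescue measured by 600 nm absorbance after 48 h yeast culture at 30 C with compound. Values normalized between DMSO and an equimolar ferric chloride plus clioquinol control.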
PTHR1 agonist: qHTS for PTHR1 Agonists: Primary Screen | HEK293 GP2 PTHR1 cells, GloSensor cAMP luminescence, 1 h | Potency, µM (doses to about 115 µM), inactives show at the highest dose activation, hits mostly activators | hit rate 0.075% among 410,000; further: potency means the concentration at half of the fitted maximal effect; nearly all actives have a fitted effect of over 55% in size
Target sequence (Q03431 whole entry, looked up): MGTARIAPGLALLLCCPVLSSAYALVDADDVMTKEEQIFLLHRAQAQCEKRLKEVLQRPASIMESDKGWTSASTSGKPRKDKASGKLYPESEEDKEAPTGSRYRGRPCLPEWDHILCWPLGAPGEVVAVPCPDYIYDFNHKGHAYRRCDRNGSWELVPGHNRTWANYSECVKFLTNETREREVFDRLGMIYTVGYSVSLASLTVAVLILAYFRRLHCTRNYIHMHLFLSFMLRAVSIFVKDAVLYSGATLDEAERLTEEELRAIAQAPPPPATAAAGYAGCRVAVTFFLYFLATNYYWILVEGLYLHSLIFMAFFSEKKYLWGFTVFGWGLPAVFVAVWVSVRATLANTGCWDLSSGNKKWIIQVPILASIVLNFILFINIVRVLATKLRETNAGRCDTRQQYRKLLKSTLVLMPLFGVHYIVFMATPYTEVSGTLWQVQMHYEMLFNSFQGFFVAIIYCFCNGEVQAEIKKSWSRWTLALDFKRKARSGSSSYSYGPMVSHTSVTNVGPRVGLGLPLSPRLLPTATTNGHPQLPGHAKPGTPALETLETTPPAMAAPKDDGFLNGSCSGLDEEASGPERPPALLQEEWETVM
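HEK-293-derived GP2 cells expressing PTHR1 and a GloSensor cAMP reporter, 3,000/well, plated overnight, given luciferin plus IBMX (each 0.5 mM as added) for 1 h at 37 °C, then compound for 1 h at 37 °C. Luminescence was read after 15 min at room temperature.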
TDP-43 yeast inh: qHTS of TDP-43 Inhibitors; TDP-43 expressing yeast growth rescue, BacTiter-Glo, 24 h; Potency, µM (titrated, usually from 46.1 µM), for inactives: at the top dose growth rescue (activation), actives largely listed as activators; hit rate 1.8% among 410,000; AID 652104, 2013; further: potency means the concentration at half of the fitted maximal effect; % of control where 0% means no effect; nearly all actives have a fitted effect of over 50% in size
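Luminescence from BacTiter-Glo reports growth of TDP-43-expressing yeast after 24 hr at 30 deg C with compound. Cells were raffinose-pregrown to mid-log, then seeded in galactose medium at OD600=0.02.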
aSyn yeast inh: qHTS of alpha-syn Inhibitors. Yeast expressing alpha-synuclein, growth rescue, BacTiter-Glo, 24 h. Potency, µM (titrated, usually from 46.1 µM), without a hit: at the top dose growth rescue (activation), most hits filed as activators. hit rate 0.14% among 370,000. AID 652106, 2013; further: potency means the concentration at half of the fitted maximal effect; % of control where 0% means no effect; nearly all actives have a fitted effect of over 65% in size
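Screening used galactose-induced yeast with toxic alpha-synuclein levels, exposed to compound for 24 hr at 30 deg C. Cell growth, read with BacTiter-Glo luminescence, gave the measured signal.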
LDHA block: qHTS assay for inhibitors of human lactate dehydrogenase | L-lactate dehydrogenase A chain (Homo sapiens), P00338 | purified LDHA, NADH/diaphorase-resazurin fluorescence; stronger effect = lower value | activity change, % (values are at about 110 or 230 µM) | hit rate 0.15% among 480,000; in the data active means activity change below about -30%; inconclusive means mostly about -25% to -30%;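 further: plate controls were DMSO wells for no effect and wells without enzyme for full effect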
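Human LDH5 (2 nM) was incubated with 0.06 mM NADH and 0.2 mM pyruvate for 5 min at room temperature in Tris pH 7.4. Remaining NADH was coupled through diaphorase/resazurin, and resorufin fluorescence was read at 0 and 20 min.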
Starred values were filed as active, the others as inactive; ! = a repeat was not active; [ ] = another dose, or the depositor's remark. Unless noted, the call rests on the fitted dose curve; in most records, active means well fitted curve in the direction sought with a large enough effect; inconclusive means small, poorly fitted or top-dose-only effect, or another doubt; inactive means no such curve, though single readings can be large; an effect the other way counts as inactive or inconclusive.

For CC(=O)NCc1ccc(-c2csc(Nc3ccc(Cl)cc3)n2)s1 the results were LDHA block 10.
For COc1ccc(/C=C2\NC(=S)N(CC3CCCO3)C2=O)c(OC)c1 (stereo not given) the results were FUS suppressor inactive, Abeta rescue inactive, PTHR1 agonist -16%[57.5 µM], TDP-43 yeast inh inconclusive, aSyn yeast inh 3% and LDHA block -4.
O=C(Nc1ccccc1Cl)N1CCCN(c2nc(-c3ccccc3)ns2)CC1 was read as FUS suppressor inactive, Abeta rescue inactive, PTHR1 agonist -37%, TDP-43 yeast inh 0%, aSyn yeast inh 16% and LDHA block 2.
Screening COc1ccc(N2CCC(CNC(=S)Nc3cc(C)ccc3C)C2)cc1 (stereo not given) returned FUS suppressor inactive, Abeta rescue inconclusive, PTHR1 agonist -39%, TDP-43 yeast inh 14µM*, aSyn yeast inh inconclusive and LDHA block 4.
Screening CC1CCc2c(sc(N)c2C(N)=O)C1 (stereo not given) returned FUS suppressor 32µM*, Abeta rescue inactive, PTHR1 agonist inactive, TDP-43 yeast inh -16%, aSyn yeast inh 15% and LDHA block 12.
`COc1cc(NC(=O)CSc2nc3ncccc3o2)cc(OC)c1` gave FUS suppressor inactive, Abeta rescue inactive, PTHR1 agonist -25%, TDP-43 yeast inh 15% and LDHA block -2.
O=C(CSc1ccc(Cl)cc1)N1CCC(c2nc3ccccc3s2)CC1 was read as FUS suppressor inactive, Abeta rescue inactive, PTHR1 agonist -12%, TDP-43 yeast inh 25µM*, aSyn yeast inh inconclusive and LDHA block -10.
CCCN(CC1CC1)C(=O)CNC(N)=O was read as LDHA block 11.
For C[C@@H]1C(c2ccccc2)=NN(c2ccc(Br)cc2)[C@H]1C(=O)N1CCOC1=O the results were FUS suppressor inactive, Abeta rescue inactive, PTHR1 agonist -11%, TDP-43 yeast inh inconclusive, aSyn yeast inh 20µM* and LDHA block 3.
`COc1cccc(NC(=O)CSC2=Nc3ccccc3C3=NC(CC(=O)NCc4ccc5c(c4)OCO5)C(=O)N23)c1` (stereo not given) gave FUS suppressor 25µM*, Abeta rescue inactive, PTHR1 agonist -5%, TDP-43 yeast inh 5% and LDHA block 4.
Screening O=C(Nc1cc(Cl)cc(Cl)c1)c1ccc(F)c(S(=O)(=O)N2CCCC2)c1 returned FUS suppressor inactive, Abeta rescue inactive, PTHR1 agonist -41%, TDP-43 yeast inh 18µM* and LDHA block -3.
`COc1ccc(NC(=O)CCn2c(=O)c3cccn3c3ccccc32)c(OC)c1` gave FUS suppressor inactive, Abeta rescue inactive, PTHR1 agonist -5%, TDP-43 yeast inh 22µM*, aSyn yeast inh 8% and LDHA block 1.
For Cc1nc([N+](=O)[O-])c(Br)n1CC(=O)c1ccccc1 the results were FUS suppressor inactive, Abeta rescue inactive[9.22 µM], PTHR1 agonist -24%, TDP-43 yeast inh 16%, aSyn yeast inh 14% and LDHA block -1.
For COc1ccc(Nc2nc(-c3sc(C)nc3C)cs2)c(OC)c1 the results were FUS suppressor inactive, Abeta rescue inactive, PTHR1 agonist -41%, TDP-43 yeast inh 16µM*, aSyn yeast inh -14% and LDHA block -2.
`CC(C)c1cc(N2CCOCC2)n2ncc(-c3ccccc3)c2n1` gave FUS suppressor inactive, Abeta rescue inactive, PTHR1 agonist -23%, TDP-43 yeast inh 10%, aSyn yeast inh -1% and LDHA block -11.
Screening Cc1ccc2c(c1)c1c3n2CCN(C(=O)C2CC2)C3CCC1 (stereo not given) returned FUS suppressor inactive, Abeta rescue inactive, PTHR1 agonist inactive, TDP-43 yeast inh 28µM*, aSyn yeast inh 2% and LDHA block 4.
Screening CCn1c(C)[n+](CCCS(=O)(=O)[O-])c2cc(Cl)c(Cl)cc21 returned FUS suppressor inactive, Abeta rescue inactive, PTHR1 agonist -24%, TDP-43 yeast inh -13%, aSyn yeast inh -2% and LDHA block -46*.
Screening CC(=O)C1=CCC(c2ccc(Cl)cc2)N(S(=O)(=O)c2ccc(C)cc2)C1 (stereo not given) returned FUS suppressor inconclusive, Abeta rescue inactive, PTHR1 agonist -20%, TDP-43 yeast inh 35µM*!, aSyn yeast inh inconclusive and LDHA block -10.
Screening Cc1[nH]c(-c2ccc(F)cc2)cc1C(=O)N1CCN(c2ccc(Cl)cc2)CC1 returned FUS suppressor inactive, Abeta rescue inactive, PTHR1 agonist -29%, TDP-43 yeast inh 16µM*, aSyn yeast inh inconclusive and LDHA block 0.
For Cc1cc2oc(C(=O)O)c(C)c2cc1C the results were LDHA block 4.
Screening CC(=O)NC12CC3CC(C1)CC(C(=O)NCCNC(=O)c1ccc(Cl)cc1)(C3)C2 returned LDHA block 1.
For Cc1nn(Cc2ccccc2)c(C)c1NC(=O)COCc1cc(-c2ccco2)on1 the results were LDHA block 1.
For COc1ccc(NC(=O)Cc2c(C)c3ccc(O)cc3oc2=O)cc1OC the results were LDHA block 0.
O=C(C1CCCCC1)N1CCC(CO)(Cc2ccccc2Cl)CC1 was read as FUS suppressor inactive, Abeta rescue inconclusive, PTHR1 agonist inactive, TDP-43 yeast inh 26%, aSyn yeast inh inconclusive and LDHA block -1.
Screening COc1ccccc1NC(=S)NCCSc1ccc(Cl)cc1 returned Abeta rescue inactive, PTHR1 agonist inactive, TDP-43 yeast inh 0%, aSyn yeast inh -8% and LDHA block -1.
For Oc1ccc(C2C[C@H]3CC[C@@H]2C3)cc1O (stereo not given in full) the results were FUS suppressor inactive, Abeta rescue inconclusive, PTHR1 agonist -16%, TDP-43 yeast inh 14µM*, aSyn yeast inh 3% and LDHA block 25.
CCCNC(=O)C1=C(C)C(=O)OC12CCC(C)CC2 (stereo not given) was read as FUS suppressor inactive, Abeta rescue inactive, PTHR1 agonist -23%, TDP-43 yeast inh 16%, aSyn yeast inh -2% and LDHA block -5.
Screening CC(=O)Nc1ccc(NC(=S)NC(NC(=O)C(C)(C)C)C(Cl)(Cl)Cl)cc1 (stereo not given) returned LDHA block -3.
`COC(=O)C(C)Oc1ccc2c(C)c(-c3ccc(Cl)cc3)c(=O)oc2c1` (stereo not given) gave LDHA block 1.

Screening results from PubChem.
